# Bioassay records from PubChem BioAssay.
# In the library only some 19% were active in any assay of this set; here they are far more common.
# BCR signal inh = inhibitors of chronic active B-cell receptor signaling. ABC-DLBCL IkBa-CBG/CBR reporter, luminescence ratio, 4 h. Potency, µM (doses to about 46.1 µM), for inactives: top-dose activity change, negative = inhibition, actives largely listed as inhibitors. actives 0.05% (n = 340,000); active means well fitted inhibition curve with a large enough effect in the signal ratio, with a control signal flat, not every such curve was filed as active; inconclusive means small, poorly fitted or top-dose-only effect, or effect the other way, or a change in a side signal; the % refers to the signal ratio;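 further: potency means the concentration at half of the fitted maximal effect; plate controls were basal doxycycline-induced cells for no effect and cells given 10 µM MG132 for full effect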
#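 Compounds up to 46 uM were incubated four hours with TMD8 cells whose green CBG68 luciferase is fused to IkappaBalpha; red CBR luminescence normalised the signal, and concentration-effect curves were fitted to fusion, red and ratio data.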
# MCF10A rerep = induces DNA re-replication in MCF 10a normal breast cells; MCF 10A DNA re-replication, Hoechst nuclear intensity, 48 h; Potency, µM (doses to about 46.1 µM), inactives show top-dose activity, positive = re-replication, usual class: activators; actives 2.9% (n = 350,000); further: potency means the concentration at half of the fitted maximal effect; % of control where 0% means no effect; nearly all actives have a fitted effect of over 50% in size
# TDP1 cell CPT = growth inhibition of DT40 Tdp1-/-;hTDP1 cells with camptothecin (screen for TDP1 inhibitors); chicken DT40 Tdp1-/-;hTDP1 cells + 20 nM CPT, ATP luminescence, 48 h; Potency, µM (series often up to 46.2 µM), for inactives: at the highest dose activity change, negative = growth inhibition, hits mostly inhibitors; actives 12% (n = 420,000); AID 686979; further: potency means the concentration at half of the fitted maximal effect; on the % scale 0 is the no-effect control and ±100 the full control effect; nearly all actives have a fitted effect of over 55% in size
#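 Chicken DT40 Tdp1-/- cells complemented with human TDP1, 400 cells/well, exposed to compounds plus 20 nM camptothecin for at least 48 h at 37 C; viability read as ATP content by CellTiter-Glo luminescence.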
# TDP1 cell noCPT = qHTS for Inhibitors of human tyrosyl-DNA phosphodiesterase 1 (TDP1): qHTS in cells in absence of CPT; DT40 Tdp1-/- hTDP1 cells, no CPT, ATP luminescence, 48 h; Potency, µM (doses to about 46.2 µM), inactives show at the top dose activity change, negative = growth inhibition, most hits filed as inhibitors; actives 15% (n = 420,000); further: potency means the concentration at half of the fitted maximal effect; on the % scale 0 is the no-effect control and ±100 the full control effect; nearly all actives have a fitted effect of over 55% in size
#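 Cells were dispensed at 400 per well, compounds added by pin tool, plates incubated ≥48 hr at 37 °C, then CellTiter-Glo added for 30 min at room temperature before luminescence reading. Line: DT40 Tdp1-/- complemented with hTDP1; camptothecin omitted.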
# IL-1B inflam inh = blocks inflammasome-driven IL-1 beta release; THP-1 LPS/ATP IL-1B secretion, AlphaLISA, 16 h; stronger effect = lower value; AID 743279; activity change, % at 57.5 µM; actives 4.7% (n = 360,000); in the data active means activity change below about -50%; inconclusive means mostly about -30% to -49%; further: on the % scale 0 is the no-effect control and ±100 the full control effect
#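 THP-1 cells pretreated 1 hr with compounds (up to 57.5 uM final), then stimulated with LPS (250 ng/mL final) plus ATP (1.25 mM final); secreted IL-1B measured by AlphaLISA after 16 hr, decreased signal indicating inhibition.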
# SW480 rereplic = inducers of DNA re-replication in SW480 colon cancer cells. SW480 DNA re-replication, Hoechst DNA content imaging, 48 h. actives 1.8% (n = 340,000). Potency, µM (top dose mostly 46.1 µM), for inactives: top-dose re-replication activation, usual class: activators. AID 624297; further: potency means the concentration at half of the fitted maximal effect; % of control where 0% means no effect; nearly all actives have a fitted effect of over 55% in size
#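 DNA re-replication was detected as more nuclei of elevated Hoechst intensity after 48 hr exposure to compound (23 nL pinned per well of 250 cells).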
# Numbers without * were called inactive; ? = inconclusive; · = no result given; [ ] = dose if it differs, or a comment. Unless noted, the call rests on the fitted dose curve; in most records, active means well fitted curve in the direction sought with a large enough effect; inconclusive means small, poorly fitted or top-dose-only effect, or another doubt; inactive means no such curve, though single readings can be large; an effect the other way counts as inactive or inconclusive.
SMILES,BCR signal inh,MCF10A rerep,TDP1 cell CPT,TDP1 cell noCPT,IL-1B inflam inh,SW480 rereplic
Cc1cc(C)c(C(=O)N2CCCC(N3CCN(c4ccc(F)cc4)CC3)C2)o1 (centres undefined),7%,11%,?,16µM*,-6,-6%
Cc1ccc2nsnc2c1NC(=O)CCl,-5%,13%,?,21µM*,-24,?
Fc1ccc2c(-c3cccc(C(F)(F)F)c3)c(-c3ccccc3)ncc2c1,4%,-11%,?,15µM*,16,-2%
O=C(NCCCN1CCOCC1)c1ccc2nc(Cc3ccccc3F)oc2c1,-1%,-2%,10%,2%,0,1%
CCOc1ccc(C(=O)NCc2nc(-c3ccc(Cl)cc3)no2)cc1OCC,·,·,-19%,?,·,·
CSc1ncc(Cl)c(C(=O)NCc2cccnc2)n1,0%,-8%,0%,-14%,10,0%
Cc1nonc1NC(=O)CSc1nc(CCC2CCCC2)nc2ccccc12,?,7.3µM*,-20%,?,-7,-5%
CCc1ccc(CCC(=O)Nc2sc3c(c2C#N)CCCC3)o1,?,4.6µM*,5µM*,3.5µM*,32,3.3µM*
Cc1ccc(NC(=O)CSc2nnc(N)s2)c(C)c1,·,·,-3%,1%,·,·
CCCCC[C@@H]1C=C(C(=O)O)[C@H](c2ccc(OC)c(OC)c2)N1S(=O)(=O)c1ccc(C)cc1,1%,2%,6%,8%,28,-7%
COC(=O)CCC(C)C1CCC2C3C(OC(C)=O)CC4CC(O)CCC4(C)C3CC(O)C12C (centres undefined),·,·,?,16µM*,12,·
CCN(CC)CCCNC(=O)CNC(=O)c1nn(-c2ccc(OC)cc2OC)c(=O)c2ccccc12,·,·,-15%,13%,-25,·
O=C(Cc1ccc([N+](=O)[O-])cc1)c1ccccc1,·,1%,-20%,-27%,?,?
COc1ccc(N2CS(=O)CC2=O)cc1 (centres undefined),?,0%,-21%,8%,7,0%
C[C@H](CO)N1C[C@H](C)[C@@H](CN(C)C(=O)Nc2ccccc2)Oc2c(NC(=O)C3CCCCC3)cccc2C1=O,?,-1%,-17%,-10%,3,-13%
COc1ccc(C(C)=O)cc1Cn1c(C)c(C(=O)NCCC#N)sc1=O,·,·,3%,?,-16,·
O=C(Nc1ccc(F)cc1)C(c1ccnc2ccccc12)N1CCN(c2cccc(C(F)(F)F)n2)CC1 (centres undefined),·,·,?,21µM*,2,·
COC(=O)c1[nH]c2ccccc2c1NC(=O)CN1CCN(c2cccc(Cl)c2)CC1,?,?,26µM*,16µM*,-17,-1%
O=C(NC[C@H](O)c1ccccc1)c1ccccc1,·,·,-13%[9.04 µM],-9%[9.04 µM],·,·
Clc1cccc(Cl)c1/C=N/Nc1c(Cl)cncc1Cl,-25%,2.6µM*,2.1µM*,3.3µM*,-82*,8.2µM*
Cc1ccc(S(=O)(=O)/N=C(\Sc2ccccc2)c2ccccc2)cc1,-5%,?,5.8µM*,6.5µM*,-50*,25%
CN(C)C1(CNC(=O)C2CCC(=O)N(CCc3ccc(Cl)cc3)C2)CCCCC1 (centres undefined),1%,8%,5%,-4%,-15,3%
CC(CCc1ccccc1)NC(=O)Cn1ncc2c3ccccc3n(Cc3ccccc3F)c2c1=O (centres undefined),·,·,8.2µM*,8.2µM*,·,·
Cc1ccc([C@@H]2CC(=O)[C@@H]3CN(S(=O)(=O)c4ccc(C)cc4)[C@H](c4cccc(Cl)c4)C[C@@H]3N2S(=O)(=O)c2ccc(Cl)cc2)cc1,·,·,5%,-25%,12,·
COc1ccc(C(=O)Nc2ccc3nc(SCC(=O)N4CCCc5ccccc54)sc3c2)cc1,·,·,9.2µM*,18µM*,·,·
SMILES,BCR signal inh,MCF10A rerep,TDP1 cell CPT,TDP1 cell noCPT,IL-1B inflam inh,SW480 rereplic
COc1ccc2c(CNCc3ccc(Cl)cc3)c(C(=O)O)n(Cc3ccccc3C)c2c1,·,·,2.3µM*,1.2µM*,·,·
CN1CCN(c2nc3c(c(=O)[nH]c(=O)n3C)n2Cc2ccc(Cl)cc2)CC1,-5%,11%,-6%,8%,?,-2%
CC1=C(C(=O)Nc2ccc(C)c(C)c2)C2(CCCCCC2)OC1=O,·,·,15µM*,?,·,·
O=C(c1cccs1)N1CCN(c2nnc(-c3ccccc3)c3ccccc23)CC1,-10%,2%,?,?,-87*,-2%
CN(CC(=O)Nc1ccc(F)c(F)c1F)C(=O)c1nn(Cc2ccccc2)c(=O)c2ccccc12,2%,2%,0%,?,-3,-2%
Fc1ccc(NC(=S)N2CCCN(c3ccc(C(F)(F)F)cn3)CC2)c(F)c1,?,12%,16µM*,18µM*,-19,-1%
C=CCN1CCN(C(c2ccccc2)c2nnnn2CCC(C)C)CC1 (centres undefined),?,-27%,6.5µM*,6.5µM*,-1,?
COc1ccc(CN2C(=O)C(NC(=O)c3ccccc3OC)(C(F)(F)F)N=C2c2ccccc2)cc1 (centres undefined),·,·,18µM*,15µM*,·,·
CCOc1cc(C=O)cc(Cl)c1OCC(N)=O,?,28%,?,18µM*,31,-18%
O=C(NCc1cccs1)C1Cc2c(-c3ccccc3Oc3ccccc3)ccnc2O1 (centres undefined),·,·,?,?,-11,·
